# Source: PubChem BioAssay (EPA / NIEHS)
# Inconclusive results are not listed. Active and inactive are the calls of the source. Rule for the calls, unless noted: active = hit-call score of the fitted dose curve at least 0.9, where 1 is the maximum; inconclusive = response in the unintended direction; inactive = score below 0.9.
# Columns and labels:
# [1] = target: Glucocorticoid receptor (Homo sapiens) (UniProt P04150); experiment: ATG_GR_TRANS: Attagene TRANS-FACTORIAL HepG2 Assay for human Glucocorticoid Receptor (GR) (AID 2282978); details: HepG2 Attagene TRANS GR reporter, mRNA transcription;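 note: activators score as hits since higher reporter transcript over DMSO is fitted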
# Procedure, shortened: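 Multiplexed TRANS reporter system, HepG2; 24 h exposure; RNA → oligo(dT) RT → reporter-specific PCR → 6-FAM primer extension → HpaI cut → CE fluorescence. Gain-of-signal vs DMSO.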
# [2] = target: human Peripheral-type Benzodiazepine Receptor (PBR), TSPO (gene 706) (UniProt P30536); experiment: NVS_MP_hPBR: NovaScreen (NVS) Membrane Protein Assay for human Peripheral-type Benzodiazepine Receptor (PBR) (AID 2283331);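 note: hits reduce radioligand binding relative to DMSO baseline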
# Procedure, shortened: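 Cell-free binding to human colonic membrane preparations measured by filter-based scintillation counting after 1 h. Compounds first run at 25 uM in duplicate, then concentration series for actives; signal loss against DMSO baseline.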
# [3] = target: Bile acid receptor (Homo sapiens) (UniProt Q96RI1); experiment: OT_FXR_FXRSRC1_1440: Odyssey Thera (OT) 24-hour HEK293T Protein-Complementation Assay for Farnesoid X receptor/SRC-1 Co-activator (AID 2283384)
# Procedure, shortened: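 Fluorescence readout, 24 h post-dose, HEK293T; FXR and SRC-1 fused to complementary reporter fragments, association reconstitutes signal. Positive-direction fit vs DMSO baseline.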
# [4] = CEETOX_H295R_MTT_cell_viability: Viability Assessment in the CeeTox HT-H295R MTT Assay (AID 2283718; active = hit-call score of the fitted dose curve at least 0.9, where 1 is the maximum; inactive = score below 0.9)
# Procedure, shortened: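 MTT reduction (0.5 mg/ml, 4 h at 37 C; absorbance at 570 and 650 nm) gave viability as background-corrected percent change versus controls. H295R cells had 48 h forskolin (10 uM) prestimulation, then 48 h chemical exposure at 0.1% DMSO.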
# [5] = target: Estrogen receptor (Homo sapiens) (UniProt P03372); experiment: ATG_ERa_TRANS: Attagene TRANS-FACTORIAL HepG2 Assay for human Estrogen Receptor alpha (ERa) (AID 2282970); details: HepG2 Attagene TRANS ERa GAL4 reporter, mRNA
# Procedure, shortened: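 Signal derives from fluorescence of labelled reporter PCR fragments separated by capillary electrophoresis. HepG2 cells transiently carrying multiple GAL4-UAS reporter units were treated 24 hours, and induction above DMSO baseline was fitted as activity.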
# [6] = read-out: Vascular cell adhesion molecule 1 (VCAM1), VCAM1 (gene 7412); experiment: BSK_MyoF_VCAM1: BioMAP Diversity Plus: MyoF Assay for Vascular cell adhesion molecule 1 (VCAM1) Biomarker Activity (AID 2284231; active = hit-call score of the fitted dose curve at least 0.9, where 1 is the maximum; inactive = score below 0.9); details: primary human lung fibroblasts
# Procedure, shortened: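 VCAM-1 levels, lung fibroblasts, ELISA, 24 h exposure, increase scored relative to DMSO.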
# [7] = read-out: Actin alpha 1 (ACTA1), ACTA1 (gene 58); experiment: BSK_MyoF_ACTA1: BioMAP Diversity Plus: MyoF Assay for Actin alpha 1 (ACTA1) Biomarker Activity (AID 2284244; active = hit-call score of the fitted dose curve at least 0.9, where 1 is the maximum; inactive = score below 0.9); details: primary human lung fibroblasts
# Procedure, shortened: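 ELISA read-out of a-SMA in primary human lung fibroblast cultures, 24 h post-dosing. Activity scored in the positive direction versus DMSO baseline.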
# [8] = read-out: Plasminogen activator inhibitor-1 (PAI1), SERPINE1 (gene 5054); experiment: BSK_MyoF_PAI1: BioMAP Diversity Plus: MyoF Assay for Plasminogen activator inhibitor-1 (PAI1) Biomarker Activity (AID 2284256; active = hit-call score of the fitted dose curve at least 0.9, where 1 is the maximum; inactive = score below 0.9;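 for outcome: PAI-1 protein level measured by ELISA in fibroblast cultures; PAI-1 read 24 h after compound addition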); details: primary human lung fibroblasts
# Procedure, shortened: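 In this multiplexed primary-cell system, fibroblasts from human lung received compound for 24 h before ELISA detection of PAI-1; overt toxicity was checked by SRB (0.1%, TCA-fixed, 560 nm) in parallel wells.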
# [9] = read-out: Interleukin-8 (IL8), CXCL8 (gene 3576); experiment: BSK_MyoF_IL8: BioMAP Diversity Plus: MyoF Assay for Interleukin-8 (IL8) Biomarker Activity (AID 2284261; active = hit-call score of the fitted dose curve at least 0.9, where 1 is the maximum; inactive = score below 0.9); details: primary human lung fibroblasts
# Procedure, shortened: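 DMSO-normalised, upward-fitted IL-8 ELISA signal; human lung fibroblasts, 24 h chemical treatment.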
# [10] = BSK_MyoF_SRB: Viability Assessment in the BioMAP Diversity Plus: MyoF Assay (AID 2284267; active = hit-call score of the fitted dose curve at least 0.9, where 1 is the maximum; inactive = score below 0.9;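 note: total protein by SRB absorbance in parallel cultures as cytotoxicity measure; cells assessed 24 h after compound addition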); details: primary human lung fibroblasts
# Procedure, shortened: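 Lung fibroblast cultures, 24 h post-dose; fix 10% TCA, stain 0.1% SRB, read 560 nm. Signal = total protein as cytotoxicity measure; fitted relative to DMSO negative control.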
# [11] = target: human Retinoic Acid Receptor gamma (RARg), RARG (gene 5916) (UniProt P13631); experiment: ATG_RARg_TRANS: Attagene TRANS-FACTORIAL HepG2 Assay for human Retinoic Acid Receptor gamma (RARg) (AID 2283009)
# Procedure, shortened: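 Readout: reporter transcript levels via RT-PCR, 6-FAM primer-extension labelling, HpaI digestion and capillary electrophoresis. Cells: HepG2 carrying transfected RARg-GAL4 chimera plus UAS reporter set. Dosing 24 h; DMSO negative control.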
# [12] = target: rat Thyrotropin Releasing Hormone Receptor (TRH), Trhr (gene 25570) (UniProt Q01717); experiment: NVS_GPCR_rTRH: NovaScreen (NVS) G Protein-Coupled Receptor Assay for rat Thyrotropin Releasing Hormone Receptor (TRH) (AID 2283329);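 note: hit means lower bound tracer signal versus DMSO baseline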
# Procedure, shortened: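 Cell-free radioligand binding on rat forebrain membranes; bound tracer measured by filter-based scintillation counting 4 hours after dosing. Loss of signal versus DMSO baseline indicates displacement; primary screen at 25 uM in duplicate, actives then run in concentration series.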
# [13] = system: Thyroperoxidase (TPO), gene 54314; experiment: CCTE_Simmons_AUR_rTPO: CCTE's Amplex UltraRed Assay for Thyroperoxidase (TPO) Inhibition, Simmons Lab (AID 2283662);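 for AC50: potency for loss of signal meaning inhibition of peroxidase activity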
# Procedure, shortened: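 Rat thyroid microsomal TPO + 25 uM AUR in 200 mM K phosphate; cpd 5 nM–87.5 uM [final], 8 conc, 0.5% DMSO; 300 uM H2O2 starts rxn; 37C dark 30 min; endpoint FI 544/590 nm; n=3.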
# [14] = CCTE_Simmons_CellTiterGLO_HEK293T: Viability Assessment in CCTE's Assays for Thyroperoxidase (TPO) Inhibition, Simmons Lab (AID 2283665);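 for AC50: cells exposed to compound for 24 h before readout; actives reduce ATP signal below DMSO vehicle meaning cytotoxicity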
# Procedure, shortened: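 Luminescent ATP readout (CellTiter-Glo, 20 min at room temperature) after 24 hr exposure of HEK293T cells to 5 nM–87.5 uM final compound; signal loss relative to DMSO vehicle indicated cytotoxicity; dichlone titrated as positive control.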
# [15] = target: Luciferin 4-monooxygenase (Photinus pyralis) (UniProt P08659); experiment: CCTE_Simmons_QuantiLum_inhib_2: CCTE's Firefly Luciferase Inhibition Assay, Simmons Lab (AID 2283767)
# Procedure, shortened: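 Cell-free QuantiLum luciferase, 5 ng/well; compounds 5 nM–87.5 uM final, 8 conc, 0.5% DMSO; 30 min, 37C, dark. Detection reagent (150 uM D-luciferin, 147 uM dATP, CoA, DTT, pH 7.8 final) injected per well, kinetic luminescence. Triplicate biological replicates.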
# [16] = target: human Retinoic Acid Receptor beta (RARb), RARB (gene 5915) (UniProt P10826); experiment: ATG_RARb_TRANS: Attagene TRANS-FACTORIAL HepG2 Assay for human Retinoic Acid Receptor beta (AID 2283004)
# Procedure, shortened: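 Fluorescent capillary-electrophoresis detection of GAL4-UAS reporter mRNA defines the endpoint, with induction over DMSO-treated wells scored as activity. Transiently transfected human hepatoma HepG2 cells expressing exogenous NR–Gal4 proteins are exposed to test chemicals for 24 h.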
# [17] = target: Retinoic acid receptor alpha (Homo sapiens) (UniProt P10276); experiment: ATG_RARa_TRANS: Attagene TRANS-FACTORIAL HepG2 Assay for human Retinoic Acid Receptor alpha (RARa) (AID 2283005)
# Procedure, shortened: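 Reporter transcripts, measured by RT-PCR with fluorescent labeling and capillary electrophoresis after 24 h dosing, reflect activity of an exogenous human RARa–GAL4 fusion in transiently transfected HepG2. Fitted for increase relative to DMSO.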
# [18] = target: Nuclear receptor subfamily 1 group I member 2 (Homo sapiens) (UniProt O75469); experiment: NVS_NR_hPXR: NovaScreen (NVS) Nuclear Receptor Binding Assay for human Pregnane X Receptor (PXR) (AID 2283365);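 note: a drop in FRET signal versus DMSO baseline means the compound binds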
# Procedure, shortened: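 Read-out: TR-FRET, human PXR, 2 h post-dosing, cell-free. Loss of signal vs DMSO taken as binding activity; 25 uM primary, concentration series secondary.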
# [19] = CCTE_Deisenroth_AIME_384WELL_CTox_Inactive: Cytotoxicity Assessment (CTOX) in CCTE's 384-well Estrogen Receptor Transactivation Assay without AIME metabolic competence (metabolism negative), Deisenroth Lab (AID 2284039);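 note: cell viability via live-cell protease substrate cleaved to fluorescent probe; cells exposed 24 h to medium preincubated 2 h with alginate-water beads without S9; loss of fluorescence signal means loss of viability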
# Procedure, shortened: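 VM7Luc4E2 human breast cells received conditioned medium from a 2 h incubation of chemical with alginate-water microspheres (no S9), then were exposed 24 h. Viability was read as protease-substrate cleavage to a fluorescent probe; loss of signal was fitted bidirectionally over 0.002–200 uM.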
# [20] = target: Androgen receptor (Homo sapiens) (UniProt P10275); experiment: ATG_AR_TRANS: Attagene TRANS-FACTORIAL HepG2 Assay for human Androgen Receptor (AR) (AID 2282973); details: HepG2 Attagene TRANS-FACTORIAL AR reporter transcription
# Procedure, shortened: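 Chimeric nuclear receptor–Gal4 activity was assessed in human HepG2 hepatocytes after 24 h chemical dosing. Induced reporter mRNA was detected via labelled RT-PCR fragments on capillary electrophoresis, and gain of signal was analysed against DMSO.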
# Sequence of Estrogen receptor (Homo sapiens) (P03372 whole entry, looked up, the tested form may be a part): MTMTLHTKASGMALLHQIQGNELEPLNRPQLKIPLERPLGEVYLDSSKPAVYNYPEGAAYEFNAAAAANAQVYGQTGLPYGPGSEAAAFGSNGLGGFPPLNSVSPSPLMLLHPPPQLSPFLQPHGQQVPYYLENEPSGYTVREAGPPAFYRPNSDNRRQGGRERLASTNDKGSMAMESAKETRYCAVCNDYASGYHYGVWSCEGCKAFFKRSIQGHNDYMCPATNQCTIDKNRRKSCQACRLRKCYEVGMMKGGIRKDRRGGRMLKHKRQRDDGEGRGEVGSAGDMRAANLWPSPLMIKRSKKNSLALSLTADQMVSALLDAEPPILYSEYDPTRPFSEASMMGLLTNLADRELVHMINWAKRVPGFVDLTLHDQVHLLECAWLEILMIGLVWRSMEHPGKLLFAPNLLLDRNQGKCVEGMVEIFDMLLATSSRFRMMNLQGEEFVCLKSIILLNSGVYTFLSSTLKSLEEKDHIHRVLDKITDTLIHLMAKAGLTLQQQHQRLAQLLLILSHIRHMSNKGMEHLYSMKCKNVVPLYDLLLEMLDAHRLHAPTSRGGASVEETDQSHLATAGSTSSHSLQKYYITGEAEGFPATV
# Sequence of Luciferin 4-monooxygenase (Photinus pyralis) (P08659 whole entry, looked up): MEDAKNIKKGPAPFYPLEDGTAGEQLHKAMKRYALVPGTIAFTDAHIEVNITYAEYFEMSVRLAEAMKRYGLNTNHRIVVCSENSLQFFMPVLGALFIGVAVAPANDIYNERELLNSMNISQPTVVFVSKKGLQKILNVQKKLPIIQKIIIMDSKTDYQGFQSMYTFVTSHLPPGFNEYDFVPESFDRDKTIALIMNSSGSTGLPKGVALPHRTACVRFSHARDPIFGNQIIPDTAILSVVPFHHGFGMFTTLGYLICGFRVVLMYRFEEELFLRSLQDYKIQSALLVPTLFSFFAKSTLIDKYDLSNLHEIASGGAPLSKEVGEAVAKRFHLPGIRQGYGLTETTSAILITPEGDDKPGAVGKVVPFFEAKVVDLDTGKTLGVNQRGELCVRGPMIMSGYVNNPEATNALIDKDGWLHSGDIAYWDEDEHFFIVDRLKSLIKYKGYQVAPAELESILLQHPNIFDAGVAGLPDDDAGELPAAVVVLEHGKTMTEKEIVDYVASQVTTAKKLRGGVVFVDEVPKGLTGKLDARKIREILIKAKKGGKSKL
# Sequence of Bile acid receptor (Homo sapiens) (Q96RI1 whole entry, looked up, the tested form may be a part): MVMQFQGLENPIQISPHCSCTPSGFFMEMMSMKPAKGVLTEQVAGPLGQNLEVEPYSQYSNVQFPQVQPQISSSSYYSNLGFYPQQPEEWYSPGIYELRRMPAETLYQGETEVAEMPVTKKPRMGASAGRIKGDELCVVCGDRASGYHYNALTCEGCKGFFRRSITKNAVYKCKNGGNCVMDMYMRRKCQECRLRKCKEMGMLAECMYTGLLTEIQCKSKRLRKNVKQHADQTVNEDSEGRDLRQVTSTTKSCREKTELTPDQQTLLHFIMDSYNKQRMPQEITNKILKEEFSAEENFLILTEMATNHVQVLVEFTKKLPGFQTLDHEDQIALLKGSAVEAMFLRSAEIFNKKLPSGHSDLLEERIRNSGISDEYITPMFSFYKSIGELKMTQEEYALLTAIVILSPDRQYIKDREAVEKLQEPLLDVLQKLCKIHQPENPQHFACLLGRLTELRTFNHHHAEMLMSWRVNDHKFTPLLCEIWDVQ
# Sequence of Glucocorticoid receptor (Homo sapiens) (P04150 whole entry, looked up): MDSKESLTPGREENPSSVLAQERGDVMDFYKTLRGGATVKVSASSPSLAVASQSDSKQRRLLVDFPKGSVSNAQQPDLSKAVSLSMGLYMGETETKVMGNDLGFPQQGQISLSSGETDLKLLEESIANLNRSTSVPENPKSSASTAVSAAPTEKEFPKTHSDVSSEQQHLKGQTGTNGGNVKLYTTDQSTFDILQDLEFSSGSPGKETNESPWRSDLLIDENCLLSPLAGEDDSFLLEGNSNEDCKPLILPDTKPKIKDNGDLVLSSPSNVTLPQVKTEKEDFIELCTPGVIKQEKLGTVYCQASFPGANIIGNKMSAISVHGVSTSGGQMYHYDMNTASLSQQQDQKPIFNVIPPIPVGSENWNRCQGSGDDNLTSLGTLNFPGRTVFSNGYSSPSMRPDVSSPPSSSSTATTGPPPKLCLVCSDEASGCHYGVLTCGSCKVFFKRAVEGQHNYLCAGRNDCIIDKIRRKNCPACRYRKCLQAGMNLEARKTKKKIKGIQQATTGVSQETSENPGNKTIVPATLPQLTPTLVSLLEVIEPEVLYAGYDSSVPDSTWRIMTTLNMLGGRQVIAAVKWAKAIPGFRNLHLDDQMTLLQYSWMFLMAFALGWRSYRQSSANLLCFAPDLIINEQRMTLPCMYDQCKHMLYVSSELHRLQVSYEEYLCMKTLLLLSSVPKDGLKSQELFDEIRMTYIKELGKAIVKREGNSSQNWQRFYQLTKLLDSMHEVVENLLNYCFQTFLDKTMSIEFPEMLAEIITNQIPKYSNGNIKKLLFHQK
# Sequence of rat Thyrotropin Releasing Hormone Receptor (TRH), Trhr (gene 25570) (Q01717 whole entry, looked up): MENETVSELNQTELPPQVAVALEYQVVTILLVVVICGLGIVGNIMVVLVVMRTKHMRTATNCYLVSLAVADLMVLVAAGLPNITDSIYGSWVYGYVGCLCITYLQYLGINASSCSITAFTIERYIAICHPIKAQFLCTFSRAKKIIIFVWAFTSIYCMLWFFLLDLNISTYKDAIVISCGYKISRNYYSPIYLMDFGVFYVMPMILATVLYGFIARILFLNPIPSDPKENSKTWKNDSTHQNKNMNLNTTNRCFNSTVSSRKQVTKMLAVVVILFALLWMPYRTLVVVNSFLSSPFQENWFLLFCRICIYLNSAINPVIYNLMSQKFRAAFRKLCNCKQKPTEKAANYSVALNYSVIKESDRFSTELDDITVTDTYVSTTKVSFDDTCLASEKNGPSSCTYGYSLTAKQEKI
# Sequence of Retinoic acid receptor alpha (Homo sapiens) (P10276 whole entry, looked up, the tested form may be a part): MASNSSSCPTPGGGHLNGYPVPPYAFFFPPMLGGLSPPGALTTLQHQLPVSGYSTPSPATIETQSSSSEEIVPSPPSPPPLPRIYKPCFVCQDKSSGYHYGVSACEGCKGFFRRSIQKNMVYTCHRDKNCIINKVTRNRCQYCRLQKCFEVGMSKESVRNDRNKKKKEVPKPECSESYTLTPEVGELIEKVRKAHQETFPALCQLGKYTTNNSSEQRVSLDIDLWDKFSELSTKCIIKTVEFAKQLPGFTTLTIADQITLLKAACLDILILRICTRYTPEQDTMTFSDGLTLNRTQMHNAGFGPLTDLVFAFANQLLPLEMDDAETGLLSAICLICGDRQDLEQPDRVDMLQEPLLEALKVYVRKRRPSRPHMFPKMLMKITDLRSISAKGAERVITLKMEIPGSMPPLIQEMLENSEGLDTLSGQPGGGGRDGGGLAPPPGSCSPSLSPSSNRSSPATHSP
# Sequence of human Peripheral-type Benzodiazepine Receptor (PBR), TSPO (gene 706) (P30536 whole entry, looked up): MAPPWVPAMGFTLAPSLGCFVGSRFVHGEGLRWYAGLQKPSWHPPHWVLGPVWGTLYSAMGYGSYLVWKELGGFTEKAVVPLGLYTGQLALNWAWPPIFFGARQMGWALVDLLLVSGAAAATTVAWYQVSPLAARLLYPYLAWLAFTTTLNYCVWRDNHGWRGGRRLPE
# Sequence of Androgen receptor (Homo sapiens) (P10275 whole entry, looked up, the tested form may be a part): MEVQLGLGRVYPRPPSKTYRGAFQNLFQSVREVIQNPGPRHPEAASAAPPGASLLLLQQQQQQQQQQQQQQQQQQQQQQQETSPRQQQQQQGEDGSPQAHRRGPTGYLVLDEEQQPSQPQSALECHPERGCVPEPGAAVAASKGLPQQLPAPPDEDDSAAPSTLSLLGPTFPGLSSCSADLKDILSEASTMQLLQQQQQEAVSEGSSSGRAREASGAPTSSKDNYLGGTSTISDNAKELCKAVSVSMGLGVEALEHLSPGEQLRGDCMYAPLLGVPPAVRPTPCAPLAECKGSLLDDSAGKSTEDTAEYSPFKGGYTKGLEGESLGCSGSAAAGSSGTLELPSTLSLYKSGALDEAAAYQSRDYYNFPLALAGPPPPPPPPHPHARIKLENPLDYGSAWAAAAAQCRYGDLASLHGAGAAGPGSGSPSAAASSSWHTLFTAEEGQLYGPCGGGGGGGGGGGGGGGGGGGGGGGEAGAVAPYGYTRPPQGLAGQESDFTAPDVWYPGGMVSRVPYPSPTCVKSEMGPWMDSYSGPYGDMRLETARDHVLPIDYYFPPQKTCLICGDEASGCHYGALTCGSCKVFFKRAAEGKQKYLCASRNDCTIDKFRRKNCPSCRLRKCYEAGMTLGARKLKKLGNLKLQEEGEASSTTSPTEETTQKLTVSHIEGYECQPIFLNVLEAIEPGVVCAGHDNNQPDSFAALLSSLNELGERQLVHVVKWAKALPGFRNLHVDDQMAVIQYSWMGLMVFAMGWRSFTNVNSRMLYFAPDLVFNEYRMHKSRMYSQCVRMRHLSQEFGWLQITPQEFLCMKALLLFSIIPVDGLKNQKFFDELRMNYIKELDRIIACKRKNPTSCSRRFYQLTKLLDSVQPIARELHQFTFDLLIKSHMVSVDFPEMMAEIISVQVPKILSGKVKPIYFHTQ
# Sequence of Nuclear receptor subfamily 1 group I member 2 (Homo sapiens) (O75469 whole entry, looked up): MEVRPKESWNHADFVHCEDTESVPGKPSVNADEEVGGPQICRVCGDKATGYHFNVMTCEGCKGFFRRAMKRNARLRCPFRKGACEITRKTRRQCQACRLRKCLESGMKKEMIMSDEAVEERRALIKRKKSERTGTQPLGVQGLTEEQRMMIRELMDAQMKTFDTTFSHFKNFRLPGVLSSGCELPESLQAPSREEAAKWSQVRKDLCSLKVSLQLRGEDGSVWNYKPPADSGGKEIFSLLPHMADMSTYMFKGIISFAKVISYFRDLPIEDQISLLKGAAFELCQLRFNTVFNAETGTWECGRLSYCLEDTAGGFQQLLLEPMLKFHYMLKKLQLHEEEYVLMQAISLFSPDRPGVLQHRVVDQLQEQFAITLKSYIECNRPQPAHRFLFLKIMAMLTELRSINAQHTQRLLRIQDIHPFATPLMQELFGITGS
smiles,measurement,setting,value
[CH3][Sn]([Cl])([Cl])[Cl],outcome,[1],inactive
CCOP(=O)(OCC)Oc1ccc([N+](=O)[O-])cc1,outcome,[2],inactive
same,outcome,[3],inactive
same,outcome,[4],inactive
Clc1ccc(-c2ccccc2)cc1,AC50,[5],36.8 µM (active)
same,outcome,[6],inactive
same,outcome,[7],inactive
same,AC50,[8],0.121 µM (active)
same,outcome,[9],inactive
same,outcome,[10],inactive
O=[N+]([O-])O,outcome,[11],inactive
Nc1cc(Cl)cc(Cl)c1,outcome,[12],inactive
same,outcome,[3],inactive
same,AC50,[13],17.1 µM (active)
same,outcome,[14],inactive
same,outcome,[15],inactive
Nc1ccccc1C(=O)OCCc1ccccc1,outcome,[1],inactive
same,outcome,[16],inactive
same,outcome,[17],inactive
COc1ncc(F)c2nc(S(=O)(=O)Nc3c(F)cccc3F)nn12,outcome,[5],inactive
O=C1Nc2ccc(Cl)cc2C(c2ccccc2)=NC1O (configuration not stated),outcome,[3],inactive
O=C(O)COc1ccccc1,outcome,[5],inactive
O=C=Nc1ccccc1,outcome,[17],inactive
same,outcome,[13],inactive
same,outcome,[14],inactive
same,outcome,[4],inactive
same,outcome,[15],inactive
CCCOC(=O)c1ccccc1C(=O)OCCC,AC50,[5],33.7 µM (active)
same,outcome,[6],inactive
same,outcome,[7],inactive
same,outcome,[8],inactive
same,outcome,[9],inactive
same,outcome,[10],inactive
CC(C)COP(=O)(OCC(C)C)OCC(C)C,AC50,[2],25 µM (active)
same,outcome,[6],inactive
same,outcome,[7],inactive
same,outcome,[8],inactive
same,outcome,[9],inactive
same,outcome,[10],inactive
C=CC(=O)OCC(CC)CCCC (configuration not stated),outcome,[13],inactive
same,outcome,[14],inactive
same,outcome,[15],inactive
same,outcome,[6],inactive
same,outcome,[7],inactive
same,outcome,[8],inactive
same,outcome,[9],inactive
same,outcome,[10],inactive
C[C@]12CCC(=O)C(O)=C1CC[C@@H]1[C@@H]2CC[C@]2(C)C(=O)CC[C@@H]12,AC50,[5],9.42 µM (active)
same,outcome,[1],inactive
CC(C)(c1cc(Cl)c(O)c(Cl)c1)c1cc(Cl)c(O)c(Cl)c1,outcome,[12],inactive
same,AC50,[18],5.12 µM (active)
same,AC50,[13],19.8 µM (active)
same,AC50,[14],90.8 µM (active)
same,outcome,[15],inactive
same,AC50,[19],153 µM (active)
same,AC50,[7],6.18 µM (active)
same,AC50,[8],9.2 µM (active)
same,AC50,[9],34 µM (active)
same,AC50,[10],16.5 µM (active)
COc1cc(OC)nc(Oc2cccc(Oc3nc(OC)cc(OC)n3)c2C(=O)O)n1,outcome,[20],inactive
same,outcome,[12],inactive
same,outcome,[3],inactive
same,AC50,[13],34.9 µM (active)
same,outcome,[14],inactive
same,outcome,[15],inactive
Oc1ccc(C2(c3ccc(O)cc3)c3ccccc3-c3ccccc32)cc1,outcome,[5],inactive
same,outcome,[1],inactive
O=P(O)(Oc1ccccc1)Oc1ccccc1,outcome,[5],inactive
same,outcome,[12],inactive
same,outcome,[3],inactive
O=CNC(N1CCN(C(NC=O)C(Cl)(Cl)Cl)CC1)C(Cl)(Cl)Cl (configuration not stated),outcome,[5],inactive
same,outcome,[4],inactive
